We go through 26 compounds from article PMC5540273 (PLoS ONE, 2017).

Each structure is given as a SMILES string.
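Note: KINOMEscan kinase panel screen.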

In the assay the test system is MARK3. The following applies: concentration: 1 μM,replicates: in singlicate; n = 1.
In the case of `Cl.Cl.Nc1nc(-c2ccc3c(N)n[nH]c3c2)cc(N2CCCC(NC(=O)c3ccccc3)C2)n1` (centres unmarked) [GSK2286775], the “%Inh” value is 0%.

Take `CC(C)Nc1cc(-c2ccc3c(N)n[nH]c3c2)nc(N)n1` [GSK2221681]: the “%Inh” value was determined as 0%.

Turning to `COc1ccc(C[C@@H](CN)NC(=O)c2cc(Br)c(-c3ccnc4[nH]ccc34)s2)cc1.Cl.Cl` [GSK1389063], the “%Inh” value is 63%.

On to `C[C@H]1Oc2cc(cnc2N)-c2c(nn(C)c2C#N)CN(C)C(=O)c2ccc(F)cc21`, for which the “%Inh” value came out at 0%.

Take `Cc1ccc2c(-c3ccncc3)c(-c3ccc(F)cc3)nn2c1.Cl` [GW461484]: the “%Inh” value stood at 0%.

Turning to `C=CC(=O)Nc1cc2c(Nc3ccc(F)c(Cl)c3)ncnc2cc1OCCCN1CCOCC1` [GW781483], the “%Inh” value stood at 10%.

Consider `CNC(=O)c1ccccc1Sc1ccc2c(/C=C/c3ccccn3)n[nH]c2c1`, for which the “%Inh” value is on record as 1%.

Regarding `C[C@@H](Oc1cc(-c2cnn(C3CCNCC3)c2)cnc1N)c1c(Cl)ccc(F)c1Cl`, the “%Inh” value is 25%.

Take `CCN(CC)CCOc1ccc(Nc2ncc3cc(-c4c(Cl)cccc4Cl)c(=O)n(C)c3n2)cc1` [SB-601273]: the “%Inh” value is on record as 84%.

For the compound `CN(C)CCOc1ccc(-c2cc(-c3c[nH]nc3-c3ccccn3)ccn2)cc1` [GW835314], the “%Inh” value worked out at 5%.

Take `Cl.Oc1cc(-c2nc(-c3ccccc3)[nH]c2-c2ccncc2)ccc1Cl` [SB-386023]: the “%Inh” value stood at 0%.

Turning to `CC(C)N1C(=O)Cc2cc(Nc3ncc(C(F)(F)F)c(NCc4cccc(S(C)(=O)=O)c4)n3)ccc21`, the “%Inh” value was found to be 42%.

Take `O=C(NCCNc1ccnc(NCc2ccc(F)cc2)n1)c1cc2ccccc2s1` [GSK1379944]: the “%Inh” value is 0%.

`CCn1c(-c2nonc2N)nc2c(C#CC(C)(C)O)nc(OCCN)cc21.Cl.Cl` [GSK902056]: the “%Inh” value stood at 0%.

As for `NC(=O)c1cc(-c2ccccc2)cc2c(C3CCNCC3)c[nH]c12` [GSK301362], the “%Inh” value is 0%.

As for `CCN(CC)CCCCNc1ncc2cc(-c3c(Cl)cccc3Cl)c(NC(=O)NC(C)(C)C)nc2n1`, the “%Inh” value was 1%.

Turning to `Nc1nc(Nc2ccccc2)cc(-c2ccc3c(N)n[nH]c3c2)n1` [GSK2225749], the “%Inh” value came out at 0%.

For the compound `Cc1occc1-c1nc(N)c(OC[C@@H](N)Cc2c[nH]c3ccccc23)cc1-c1cc2c(C)n[nH]c2cn1` [GSK1660450], the “%Inh” value turned out to be 71%.

In the case of `Cl.Cl.NC[C@H](CC1CCCCC1)NC(=O)c1cc(Br)c(-c2ccnc3[nH]ccc23)s1` [GSK1581427], the “%Inh” value was 74%.

With `Cc1n[nH]c2ccc(-c3cc(OC[C@@H](N)Cc4ccccc4)cnc3-c3ccoc3)cc12.O=C(O)C(F)(F)F.O=C(O)C(F)(F)F` [GSK507358], the “%Inh” value is listed as 0%.

As for `O=C(NCCCN1CCOC1=O)c1cnc(NCc2cc(Cl)ccc2Cl)nc1NC1CCCC1`, the “%Inh” value is given as 30%.

Take `Cc1cc(C(=O)Nc2ccc(Oc3ccc4nc(NC(=O)C5CC5)cn4n3)cc2)nn1-c1ccccc1`: the “%Inh” value worked out at 7%.

In the case of `Cc1ccc(-n2nc(C(C)(C)C)cc2NC(=O)Nc2ccc(OCCN3CCOCC3)c3ccccc23)cc1` [GW839464], the “%Inh” value amounted to 2%.

On to `Cc1cc2cn[nH]c2cc1-c1cccc2c(N)c(C(N)=O)nnc12`, for which the “%Inh” value came to 0%.

In the case of `Cl.Cl.NC[C@H](Cc1ccc(C(F)(F)F)cc1)NC(=O)c1cc(Br)c(-c2ccnc3[nH]ccc23)s1` [GSK1487252], the “%Inh” value stood at 47%.

For the compound `CN(C)CC(O)COc1ccc(Nc2nccc(-c3cnn4nc(N5CCOCC5)ccc34)n2)cc1` (centres unmarked) [GW767488], the “%Inh” value is on record as 19%.
